Sampled rows, rich in hits. Any-hit rate of the full collection: about 2.3%.
Pf Dd2 growth: P. falciparum Dd2 growth inhibitors, primary screen, SYBR Green fluorescence, single dose replicates; 72 h; active compounds read low; hit rate 2.3% among 94,000; activity change, % at 10 µM; AID 1159554, 2015; in the data active = activity change below about -80%
C diff growth: C. difficile growth inhibitors, primary screen, HTS | Clostridium difficile clinical isolate growth, OD600, 24 h; active compounds read low | growth activity, negative = inhibition, % at 16 µg/mL (by protocol) | AID 1259249, 2017 | hit rate 0.25% among 86,000;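 active = mean growth activity at or below -80% and every replicate also at or below -80%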;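 note: 0% = DMSO wells and -100% = levofloxacin 16 µg/mL wells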
* marks the source's active call; other numbers are inactive results; . = no result given; ! = not active in a repeat.

SMILES	Pf Dd2 growth	C diff growth
C[C@H]1CN([C@@H](C)CO)C(=O)c2ccccc2-c2ccccc2CO[C@H]1CN(C)Cc1cccc(C(F)(F)F)c1	-78.7	8.2
CS(=O)(=O)N1[C@H](C#N)[C@H](c2ccccc2-c2ccc(F)cc2)[C@H]1CO	-86.4*	-14.6
C[C@@H]1CN([C@@H](C)CO)C(=O)c2c(c3ccccc3n2C)-c2ccccc2CO[C@H]1CN(C)S(=O)(=O)c1ccc(Cl)cc1	-75.2	.
O=C(Cc1ccncc1)N1C[C@@H]2N[C@H](C1)C2c1ccc(/C=C/c2ccccc2)cc1 (some centres not stated)	-73.2	-2.5
COc1ccc(S(=O)(=O)N(C)C[C@@H]2OCCCC[C@@H](C)Oc3ccc(NC(=O)Nc4ccc(C(F)(F)F)cc4)cc3C(=O)N([C@@H](C)CO)C[C@@H]2C)cc1	-87.5*	7.0
Cc1ccc(S(=O)(=O)Nc2ccc3c(c2)C(=O)N([C@@H](C)CO)C[C@@H](C)[C@@H](CN(C)S(=O)(=O)c2ccc(F)cc2)OCCCC[C@@H](C)O3)cc1	-29.3	-9.1
C[C@@H]1CN([C@H](C)CO)S(=O)(=O)c2ccc(-c3ccc(F)cc3)cc2O[C@@H]1CN(C)C(=O)Nc1ccc(F)cc1	-27.2	.
CCC(=O)N1CC2(CN(C(=O)Nc3ccc(F)cc3)C2)c2c([nH]c3cc(OC)ccc23)[C@@H]1CO	-83.7*	-2.5
C[C@H](CO)N1C[C@H](C)[C@@H](CN(C)C(=O)Nc2ccccc2)OCCCC[C@H](C)Oc2ccc(NS(=O)(=O)c3ccccc3)cc2C1=O	-35.8	.
COc1ccc(NC(=O)N2CC[C@@H]3[C@H]2c2cc(Br)ccc2N(C)[C@H]3CO)cc1	-8.6	6.9
C[C@@H]1CN([C@@H](C)CO)C(=O)c2ccccc2-c2ccccc2CO[C@H]1CN(C)Cc1ccccc1C(F)(F)F	-89.6*	29.8
O=C(O)[C@H]1[C@H](CO)[C@H]2Cn3c(ccc(-c4cncnc4)c3=O)[C@H]2N1C(=O)C1CCCC1	30.8	2.5
Cc1noc(C)c1NC(=O)Nc1ccc2c(c1)C(=O)N([C@H](C)CO)C[C@@H](C)[C@H](CN(C)C(=O)Nc1ccc(F)cc1)OCCCC[C@@H](C)O2	-21.8	2.9
Cc1ccc(S(=O)(=O)N(C)C[C@H]2OCCCC[C@@H](C)Oc3ccc(NC(=O)c4ccccc4)cc3C(=O)N([C@@H](C)CO)C[C@H]2C)cc1	-65.5	.
COC(=O)N(C)C[C@@H]1OCc2cn(nn2)CCCC(=O)N([C@@H](C)CO)C[C@@H]1C	-8.1	7.2
COc1ccc(S(=O)(=O)Nc2ccc3c(c2)C(=O)N([C@H](C)CO)C[C@H](C)[C@@H](CN(C)Cc2ccc(Cl)c(Cl)c2)OCCCC[C@@H](C)O3)cc1	-90.5*	13.1
C[C@@H]1CN([C@H](C)CO)C(=O)c2cc(C#Cc3cccc(F)c3)cnc2O[C@@H]1CN(C)C(=O)C1CCOCC1	-1.2	-5.0
C#Cc1ccc([C@H]2C=C(C(=O)Nc3ccccc3)O[C@@H](OCCCCO)C2)cc1	.	0.5
C[C@@H]1CCCCO[C@@H](CN(C)Cc2ccc(C(=O)O)cc2)[C@H](C)CN([C@@H](C)CO)C(=O)c2cc(NC(=O)Nc3cccc4ccccc34)ccc2O1	5.4	-8.5
C[C@@H]1CN([C@H](C)CO)C(=O)c2cccc(NC(=O)CCCCCC(=O)Nc3ccccc3N)c2O[C@H]1CN(C)C(=O)Nc1ccc(C(F)(F)F)cc1	-88.0*	9.5
C[C@H](CO)N1C[C@H](C)[C@@H](CN(C)C(=O)Nc2ccc(C(F)(F)F)cc2)Oc2c(NC(=O)CCCCCC(=O)Nc3ccccc3N)cccc2C1=O	-83.5*	7.8
CN(C)C(=O)c1cccc(-c2cccc(-c3nc(C(=O)NC4CCCCC4)cc4c3[C@H](CCO)N([S@@](=O)C(C)(C)C)C4)c2)c1	-84.2*	.
O=C(C[C@H]1CC[C@H]2[C@@H](COC[C@H](O)CN2C(=O)Nc2ccc(Cl)c(Cl)c2)O1)NCc1ccncc1	-7.2	-97.0*!
C[C@H](CO)N1C[C@H](C)[C@@H](CN(C)Cc2ccc(C(=O)Nc3ccccc3N)cc2)Oc2c(NC(=O)c3ccncc3)cccc2C1=O	-45.8	-4.5
C[C@H](CO)N1C[C@H](C)[C@@H](CN(C)Cc2ccc(-c3ccccc3)cc2)Oc2ccc(NC(=O)Cc3cn(C)c4ccccc34)cc2C1=O	-39.3	15.2
SMILES	Pf Dd2 growth	C diff growth
COc1cccc(C#Cc2ccc([C@H]3[C@@H](CO)N(C(=O)C4CCCCC4)[C@H]3C#N)cc2)c1	-94.8*	-7.3
C[C@H]1CN([C@@H](C)CO)C(=O)c2cccc(NC(=O)CCCCCC(=O)Nc3ccccc3N)c2O[C@@H]1CN(C)Cc1ccncc1	-16.1	-1.2
O=C(C[C@H]1C[C@H]2c3cc(NC(=O)C4CCC4)ccc3O[C@H]2[C@@H](CO)O1)NCC1CC1	-2.0	1.7
C[C@@H]1CN([C@@H](C)CO)C(=O)c2cc(NS(=O)(=O)c3ccccc3)ccc2O[C@@H](C)CCCCO[C@@H]1CN(C)S(=O)(=O)c1ccc(Cl)cc1	-85.1*	4.0
COc1ccc(S(=O)(=O)N(C)C[C@@H]2OCCCC[C@@H](C)Oc3ccc(NC(=O)Nc4ccc5c(c4)OCO5)cc3C(=O)N([C@@H](C)CO)C[C@@H]2C)cc1	-88.2*	7.5
O=C(Nc1ccccc1)N1CCCCN2[C@H](CO)[C@@H](c3ccc(C#Cc4cccnc4)cc3)[C@H]2C1	-56.4	5.1
CCCC(=O)Nc1ccc2c(c1)OC[C@H](C)N(Cc1ccncc1)C[C@H](C)[C@H](OC)CN(C)C2=O	-18.4	-1.0
COc1ccc2c3c(n(C)c2c1)[C@@H](CO)N(C(=O)c1ccccc1)CC31CCN(C(C)=O)CC1	-61.0	-1.2
COc1ccc(NC(=O)Nc2ccc3c(c2)C(=O)N([C@H](C)CO)C[C@H](C)[C@@H](CN(C)C(=O)Nc2cccc4ccccc24)OCCCC[C@@H](C)O3)cc1	-13.2	0.1
O=C(NC[C@H]1CC[C@H]2[C@H](CN2Cc2cccc(Cl)c2)O1)C1CCC1	21.8	1.4
COc1ccccc1-c1ccc2c(c1)O[C@H](CN(C)S(=O)(=O)c1ccc(C)cc1)[C@@H](C)CN([C@@H](C)CO)S2(=O)=O	-73.8	5.1
C[C@H](CO)N1C[C@H](C)[C@H](CN(C)S(=O)(=O)c2cn(C)cn2)Oc2cc(C#Cc3ccccc3)ccc2S1(=O)=O	-71.9	5.0
C[C@H]1CN([C@@H](C)CO)C(=O)c2cccc(NC(=O)C3CCCCC3)c2O[C@H]1CN(C)Cc1ccc(C(=O)Nc2ccccc2N)cc1	-69.2	-5.5
CNC[C@H]1Oc2ccc(NS(=O)(=O)c3ccc(F)cc3)cc2CC(=O)N([C@H](C)CO)C[C@@H]1C	-0.8	10.4
O=S(=O)(c1ccccc1)N1C[C@@H]2N[C@H](C1)C2c1ccc(-c2ccc(F)cc2)cc1 (some centres not stated)	-84.5*!	9.0
C[C@@H]1CN([C@H](C)CO)C(=O)c2cc(NC(=O)Cc3ccccc3)ccc2O[C@@H](C)CCCCO[C@@H]1CN(C)C(=O)Nc1cccc2ccccc12	-92.2*	14.4
COCC(=O)N1[C@H](CO)[C@@H](c2ccc(-c3ccccc3)cc2)C12CN(C(C)=O)C2	11.3	-1.1
COCC(=O)Nc1ccc2c(c1)OC[C@@H](C)N(Cc1cccc(F)c1)C[C@@H](C)[C@H](OC)CN(C)C2=O	-74.8	.
C[C@@H]1CCCCO[C@H](CN(C)Cc2ccccc2)[C@@H](C)CN([C@H](C)CO)C(=O)c2cc(NC(=O)CCCCCC(=O)Nc3ccccc3N)ccc2O1	-82.6*	-0.6
C[C@H](CO)N1C[C@H](C)[C@H](CN(C)Cc2ccc(C(=O)Nc3ccccc3N)cc2)Oc2c(NC(=O)C3CC3)cccc2C1=O	-15.8	-0.7
